Assay results from PMC6212790, “How bacterial xenogeneic silencer rok distinguishes foreign from self DNA in its resident genome”.
Whole data set: some 33,000 sequences, median “e-score” near -0.038, cut for the highest 2% near 0.33. The entries come from a sample that favours the highest values as a whole.

What follows are sequences tested against T1, GST-Rok-C97-191 (Bacillus subtilis subsp. subtilis str. …, UniProt O34857 97-191) (assay: protein binding microarray; Rok is a gene silencer of Bacillus subtilis; high values mean tight binding). Details: protein: recombinant; tags: GST (pTH5325, pDEST15-Magic modified); dsDNA, one strand shown.
T1 sequence: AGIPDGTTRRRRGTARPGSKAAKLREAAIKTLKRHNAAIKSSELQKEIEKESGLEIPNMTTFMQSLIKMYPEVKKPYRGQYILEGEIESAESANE
Summary of the method: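 Each has a 25-mer constant primer and a 35-mer variable part from a de Bruijn sequence of order 10, covering every non-palindromic 8-mer at least 32 times (palindromic 16). Preference for each 8-mer is given as a rank-based, unitless enrichment score (E-score). Its range runs from 0.5 (most favored) to −0.5 (most disfavored).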

Sequence	binding signal
CTACTAAA	0.379 E-score
GGAAAATA	0.331 E-score
GGATATAC	0.288 E-score
ACCTGGCA	-0.0345 E-score
GGTACTAA	0.249 E-score
TAGTTATA	0.39 E-score
CGTGCAGC	-0.0438 E-score
AGAGTGCG	-0.139 E-score
CTTGAAGA	-0.0244 E-score
GACTAGGA	-0.0139 E-score
CAACTACC	0.271 E-score
GCTAACAC	-0.0971 E-score
ATAGTTAC	0.254 E-score
CACTACAC	0.0572 E-score
ATATATAA	0.449 E-score
ACAAAACG	-0.11 E-score
CAGTCTAA	-0.037 E-score
AAGCTGCC	-0.171 E-score
GAAAGACA	-0.0886 E-score
GTAATGTA	0.339 E-score
GTGCAGTA	0.196 E-score
TACAGGAA	0.0535 E-score
CGACCGGA	-0.00838 E-score
AAGCATGG	-0.183 E-score

Sequence	binding signal
GAACAGTA	0.179 E-score
CTGTAATC	0.13 E-score
AGTAATAA	0.238 E-score
AGAGTAGG	-0.15 E-score
GTAACTAA	0.353 E-score
AACTAGCG	0.256 E-score
GCTAATTA	0.289 E-score
GGTAGTCA	0.192 E-score
CGTAACTA	0.314 E-score
CTCTTAGA	-0.0403 E-score
TATATGGA	0.343 E-score
AAGTACAC	0.275 E-score
CAACAGTA	0.315 E-score
CGTTTCAG	-0.0327 E-score
AAAAAGAG	-0.0136 E-score
CGAATGAG	-0.0259 E-score
ATATATCG	0.366 E-score
CATATGTC	0.00539 E-score
TACCATAA	0.354 E-score
AATAATAG	0.405 E-score
TGATAGAA	0.385 E-score
GAACTACC	0.367 E-score
AACATCGA	0.134 E-score
AGCTAGTC	0.104 E-score

Sequence	binding signal
AAGACGGC	-0.186 E-score
AATGTAAG	0.112 E-score
AATTTATA	0.373 E-score
ACTATGGA	0.0778 E-score
GAAAGATA	0.329 E-score
CCCGCTCC	-0.108 E-score
CAATGTTA	0.195 E-score
CGCTAGTC	-0.137 E-score
CCAACTGA	-0.0233 E-score
ACTCCAGC	0.114 E-score
TACTACCA	0.404 E-score
AAACAGCC	-0.174 E-score
AACCAATT	0.204 E-score
GACAAGTA	0.226 E-score
ACAGGCGG	-0.187 E-score
GTAGCTGA	0.279 E-score
ACTGCGCG	-0.0406 E-score
GTATAGTA	0.25 E-score
AAGTTTAA	-0.0234 E-score
GATATCCA	0.0457 E-score
GTGCTATA	0.202 E-score
TAAATCAA	0.178 E-score
CCTACTAG	0.18 E-score
CGATAGAG	-0.176 E-score

Sequence	binding signal
AATACTCT	0.131 E-score
CAATCTAG	0.206 E-score
TAAAGATA	0.27 E-score
CGATAGTA	0.382 E-score
CAGCTCCA	-0.0439 E-score
CACCTCGC	-0.148 E-score
CGGGACTA	0.0767 E-score
AGTACTGG	0.0209 E-score
CAGTAATC	-0.0737 E-score
AAAAGTAC	0.279 E-score
TTACTAAA	0.335 E-score
GGTAGACC	-0.0686 E-score
AACAAGTA	0.371 E-score
ATTATATG	0.223 E-score
AAGATACA	0.151 E-score
AAATAGCG	0.13 E-score
GAATAATC	-0.0939 E-score
TAGTCGCA	0.00372 E-score
TACTTGCA	0.167 E-score
AGTAGGTA	0.4 E-score
AATATTTA	0.311 E-score
GTCTACCA	0.15 E-score
